Screening results: PubChem BioAssay, National Center for Advancing Translational Sciences (NCATS)
This is one part of a sample in which hits are shown more often than they occur.
NS1 function inh: influenza NS1 inhibition; Potency, µM (series often up to 46.1 µM), without a hit: top-dose activity, positive = more growth; actives 0.4% (n = 270,000); AID 2326; calls by dose curve; also: actives are rising curves; nearly all actives have a fitted effect of over 50% in size
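S. cerevisiae expressing influenza A NS1, grown in glucose, washed, then diluted 1:100 into pH 6.0 -URA galactose medium with 23 nl compound. Growth recovery read as OD600; NS1-free strain serves as control.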
Cruzain inh noDet: inhibitors of Trypanosoma cruzi cruzain without detergent. Potency, µM, for the others: max response, negative = inhibition, hits mostly inhibitors. purified cruzain, Z-FR-AMC fluorescence, no detergent. actives 2.3% (n = 200,000);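 also: plate controls were enzyme without inhibitor for no effect and buffer without enzyme for full effect; nearly all actives have a fitted effect of over 40% in size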
Target sequence (P25779 123-467 limits assumed): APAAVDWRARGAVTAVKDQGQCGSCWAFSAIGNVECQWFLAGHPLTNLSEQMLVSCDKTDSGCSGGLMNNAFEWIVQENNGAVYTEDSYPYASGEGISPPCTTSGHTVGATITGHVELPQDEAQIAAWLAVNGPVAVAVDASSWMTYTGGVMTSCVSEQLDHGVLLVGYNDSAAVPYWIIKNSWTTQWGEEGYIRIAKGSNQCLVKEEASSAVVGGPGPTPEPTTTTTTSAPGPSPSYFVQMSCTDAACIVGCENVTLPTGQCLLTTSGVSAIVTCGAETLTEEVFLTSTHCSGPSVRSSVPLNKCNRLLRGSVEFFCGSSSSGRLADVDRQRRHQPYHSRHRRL
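Purified cruzain at 1.5 nM, pre-incubated 15 min with compound at room temperature in 100 mM sodium acetate pH 5.5, 5 mM DTT, 0.00005% Triton X-100. Reaction started with 2 uM Z-FR-AMC; AMC fluorescence increase over 60 s gives rate.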
Cruzain inh Det: inhibitors of Trypanosoma cruzi cruzain with detergent. AID 1478. Potency, µM, inactives show max response, negative = inhibition, usual class: inhibitors. actives 0.43% (n = 200,000). P25779. purified cruzain, Z-FR-AMC fluorescence, 0.01% Triton;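 also: plate controls were neutral wells for no effect and buffer without enzyme for full effect; nearly all actives have a fitted effect of over 40% in size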
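Cysteine protease activity tested under reducing, mildly acidic conditions (100 mM sodium acetate pH 5.5, 5 mM DTT) plus 0.01% Triton X-100. Cruzain 1.5 nM; substrate Z-FR-AMC 2 uM; 15 min compound preincubation at room temperature.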
The depositor's hits bear a star; ? = inconclusive; . = not tested or not shown. Unless noted, calls follow the shape of the dose curve; as a rule, active = well fitted curve in the direction sought with a large enough effect; inconclusive = small, poorly fitted or top-dose-only effect, or another doubt; inactive = no such curve, though single readings can be large; an effect the other way counts as inactive or inconclusive. Potency is read from the fitted curve at half-maximal effect.

SMILES | NS1 function inh | Cruzain inh noDet | Cruzain inh Det
CN1CCN(CCCNC(=O)CCCOc2cc(=O)n(C)c3ccccc23)CC1 | -13% | -7% | 4%
CCOC(=O)c1c(-n2cnnn2)sc2c1CCCC2 | -2% | . | .
O=C(Cc1cccs1)N/N=C/C(Br)=C/c1ccccc1 | -3% | 16µM* | 1%
Cc1cccc(-c2nc(Cn3c(SCc4cc(C)ccc4C)nc4ccncc43)c(C)o2)c1 | . | -20% | -6%
Cc1cc(NC(=O)c2ccc3nc(-c4ccccc4)c(-c4ccccc4)nc3c2)no1 | -14% | -21% | -5%
COc1cccc(-c2ccc(C#N)c(SCC(=O)NCCc3cccc(Cl)c3)n2)c1 | -3% | 32µM* | -4%
Cc1cc(C(=O)COC(=O)Cc2n[nH]c(=O)c3ccccc23)c(C)n1-c1ccc2c(c1)OCO2 | 14% | 25µM* | -2%
CCOc1ccc(NC(=O)c2sc3nc4c(cc3c2N)CN(Cc2ccccc2)CC4)cc1 | . | 10% | -2%
CCn1cc(C(=O)NCc2ccccc2Cl)c(=O)c2cc(S(=O)(=O)N3CCCCC3)ccc21 | . | -5% | -1%
Cc1cccc(Oc2ccc3c(c2)Oc2ccccc2NC3=O)c1 | . | ? | -5%
CCOC(=O)C1=C(C)NC(=O)NC1c1cn(-c2ccccc2)nc1-c1ccc(OC(C)C)cc1 (configuration not stated) | . | 20% | -17%
C[N+](C)(C)CCCSc1nc2ccccc2[nH]1 | -1% | 9% | 5%
Cc1ccc(N2CCN(C(=S)c3ccc(N(C)C)cc3)CC2)cc1 | -49% | 20µM* | -1%
COc1ccc(-c2noc(CSc3nc4sc(C)c(C)c4c(=O)n3-c3ccccc3)n2)cc1OC | 2% | -18% | 0%
O=C(CSc1ccc(Cl)cc1)Nc1ccccc1Oc1ccccc1 | 1% | -3% | -9%
O=[N+]([O-])c1ccc(Nc2nc(N/N=C/c3cccc(F)c3)nc(N3CCCC3)n2)cc1 | 23% | 16µM* | -3%
Cc1ccc(NC(=O)C2CCCN(C(=O)c3cnn(-c4ccc(F)cc4)c3-n3cccc3)C2)c(Cl)c1 (configuration not stated) | . | ? | -5%
O=C(COC(=O)c1ccccc1OCC(=O)Nc1ccc(Br)cc1)Nc1ccccc1 | -6% | 13µM* | 1%
CC(C)OC(=O)/C(=C/c1ccc2c(c1)c1ccccc1n2C)NC(=O)c1ccccc1 | 21% | -22% | -6%
COC(=O)c1ccc(COC(=O)c2ccc(CS(=O)(=O)c3ccc(C)cc3)cc2)cc1 | -7% | 25µM* | -2%
CCN(c1cccc(C)c1)c1ncnc2c1cnn2-c1cccc(Cl)c1 | . | -5% | 0%
Cc1ccccc1NC(=O)c1ccccc1-c1ccccc1 | -21% | . | .
O=C(Nc1cccc(Cl)c1)Nc1nc(-c2ccc(Cl)cc2)cs1 | -12% | 10µM* | 1%
Cc1ccc(-n2ncc3c(=O)n(Cc4cccc(Cl)c4)cnc32)cc1C | . | 15% | 0%
O=C1NC(=S)N/C1=C/c1ccc(-c2c(Br)cc([N+](=O)[O-])cc2Br)o1 | 22% | 20µM* | -12%
SMILES | NS1 function inh | Cruzain inh noDet | Cruzain inh Det
CCOC(=O)c1c(C)[nH]c(CCC(=O)Nc2ccc(Cl)cc2C)c1C | . | 4% | 1%
CC(C)(C)NC(=O)CSc1nc(O)cc(=O)n1-c1ccccc1F | ? | 5% | -3%
CC(C)(C)OC(=O)N1CCC(c2c(C(=O)NCc3ccco3)cnn2-c2ccc(F)cc2F)CC1 | . | 22% | -6%
CCc1ccc(NC(=O)Cn2c(=O)n(CCCC(=O)NCc3ccccc3Cl)c(=O)c3ccccc32)cc1 | . | -9% | 1%
COc1ccc(C2=CC(c3ccc(OC)c(OC)c3)NC(=S)N2)cc1 (configuration not stated) | 20% | -2% | 4%
C/C(=N/NC(=O)CSCc1ccc(Cl)cc1)c1cccc(NC(=O)c2ccccc2)c1 | -60% | ? | -4%
COc1ccc(NCc2cc3cc4c(cc3n(CC(=O)Nc3ccc(C)cc3C)c2=O)OCO4)cc1 | . | ? | -7%
COc1ccc(C2/C=C\CC(NC(=O)OCC3c4ccccc4-c4ccccc43)CC(=O)N2Cc2ccccc2F)cc1 (configuration not stated) | . | 13µM* | 1%
CC(C)(CN)CN | 0% | 10% | 1%
Cc1cc(NS(=O)(=O)c2ccc(Nc3nc(-c4sc(NC(=O)c5ccccc5)nc4C)cs3)cc2)no1 | 9% | 6.3µM* | -11%
C=CCN=C1NN=C(c2cc(C)n(CC=C)c2C)CS1 | 4% | 25µM* | -8%
Clc1cccc(C2Nc3cccc4cccc(c34)N2)c1Cl | -28% | . | .
Cc1[nH]c(N=Nc2ccccc2)nc1N=Nc1ccccc1 | -56% | . | .
O=C(NC(=S)Nc1ccc(N2CCCCC2)cc1)c1ccc2c(c1)OCCO2 | 14% | 25µM* | -4%
CCOC(=O)N1CCN(S(=O)(=O)c2ccc(C(=O)NNc3nc4cc(C)cc(C)c4s3)cc2)CC1 | ? | 25% | -1%
COc1ccc(Oc2ncc3nc(-c4ccccc4)c(=O)n(Cc4cccs4)c3n2)cc1 | . | 25µM* | -1%
Cc1cnc(C(=O)OCC(=O)Nc2ccc(C)c(S(=O)(=O)N3CCCCC3)c2)cn1 | -5% | -5% | -3%
O=C1C(=O)N(C2CCN(C(=O)c3ccccc3Cl)CC2)CCN1Cc1ccc(F)cc1 | . | -4% | 2%
N/C(=N\N=C\c1cccs1)SC1CC(=O)N(c2ccc(Br)cc2)C1=O (configuration not stated) | 6% | . | .
Cc1cc(C)cc(-n2ccnc2SCC(=O)Nc2nc3ccc(C)cc3s2)c1 | . | 6% | -7%
O=C(CN1C(=O)COc2ccc(S(=O)(=O)N3CCOCC3)cc21)N1CCN(c2cccc(C(F)(F)F)c2)CC1 | . | ? | -4%
Cc1ccc(-n2c(COc3c(C)cccc3C)nnc2SCC(=O)Nc2nccs2)cc1 | -2% | 25µM* | 11%
COc1ccc2[nH]c3c(NCCN(C(C)C)C(C)C)ncnc3c2c1 | -32% | 13µM* | ?
O=C(c1ccc(COc2ccc(F)cc2)o1)n1cc(Br)cn1 | -4% | ? | 14µM*
CC(C)=CCNc1ncnc2c1c(C#N)cn2[C@H]1O[C@@H](CO)[C@@H](O)[C@@H]1O | -3% | 1% | 4%
SMILES | NS1 function inh | Cruzain inh noDet | Cruzain inh Det
O=C(Nc1cccc2cccc(NC(=O)c3ccco3)c12)c1ccco1 | 7% | 25µM* | -2%
Cc1cccc2cc3c(N)c(C#N)sc3nc12 | -14% | -10% | -3%
N#CC(Cc1ccc(O)c(O)c1)C(=O)N1CCc2ccccc21 (configuration not stated) | 3% | -8% | -10%
CCOc1ccccc1NC(=O)Cn1c(=O)n(-c2ccc(F)cc2)c(=O)c2sc3ccccc3c21 | . | -1% | 0%
COc1ccccc1NC(=O)c1c(C)cc(C)nc1SCC(=O)Nc1cccc(C)c1 | . | -4% | -5%
CC(=O)c1ccc(S(=O)(=O)N2CCN(S(=O)(=O)c3ccccc3C(F)(F)F)CC2)cc1 | 12% | . | .
COc1cccc2cc(C(=O)N3CCc4ccccc43)c(=O)oc12 | 3% | 4% | 4%
CCOc1cccc2cc(C(=O)N3CCc4ccccc43)c(=O)oc12 | 2% | 16µM* | 3%
